According to the supplement of paper PMC10849652:
About 8,800 targets were measured; listed, in parts, are those with a hit and a random draw of the rest. About 0.5% of all pairs of compound and target were hits. Values without a mark were called inactive.

Key:
Experiment in all cases: log2 fold change, soluble protein after heating vs DMSO (PISA); higher = thermal stabilisation; K562 lysate, 10 uM; active = over 0.2 and 3.5 SD of the protein, either way, in both replicates (recomputed)
[1] = compound: Cc1cn(-c2cc(NC(=O)c3ccc(C)c(Nc4nccc(-c5cccnc5)n4)c3)cc(C(F)(F)F)c2)cn1 [nilotinib]
Procedure, shortened: (§1)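 K562 pellets were dounce-homogenised in PBS pH 7.4 with 1 mM MgCl2, and the crude extract at 1 mg/mL protein was treated with 10 μM compound for 30 min. Aliquots were heated for 3 min across 48°C-58°C, pooled, and brought to 0.5% NP-40 at 4°C; soluble protein was the supernatant after 21,000xg for 90 min. Soluble protein was quantified by TMTpro 16plex LC-MS/MS with channel sums equalised, and reported as log2 fold change in thermal stability against DMSO controls, with values from duplicates.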

[2] = compound: Cc1nc(Nc2n[nH]c3c2CN(C(=O)N[C@H](CN(C)C)c2ccccc2)C3(C)C)c2sccc2n1
Procedure, shortened: as §1

[3] = compound: Cc1nc(Nc2ncc(C(=O)Nc3c(C)cccc3Cl)s2)cc(N2CCN(CCO)CC2)n1 [dasatinib]
Procedure, shortened: as §1

[4] = compound: Cc1ncc(-c2ccnc(Nc3ccc(S(C)(=O)=O)cc3)n2)n1C(C)C
Procedure, shortened: as §1

[5] = compound: Cn1cc(-c2ccc3c(c2)CCN3C(=O)Cc2cccc(C(F)(F)F)c2)c2c(N)ncnc21
Procedure, shortened: as §1

[6] = compound: Cn1cc(CNCC2CCN(c3ncc(C(=O)NO)cn3)CC2)c2ccccc21 [quisinostat]
Procedure, shortened: as §1

[7] = compound: Cn1cncc1[C@@](N)(c1ccc(Cl)cc1)c1ccc2c(c1)c(-c1cccc(Cl)c1)cc(=O)n2C [tipifarnib]
Procedure, shortened: as §1

[8] = compound: NC(=O)Nc1cc(-c2cccc(F)c2)sc1C(=O)N[C@H]1CCCNC1
Procedure, shortened: as §1

[9] = compound: NC(=O)c1cnc(N[C@@H]2CCCC[C@@H]2N)nc1Nc1cccc(-n2nccn2)c1
Procedure, shortened: as §1

[10] = compound: NC1(c2ccc(-c3nc4ccn5c(=O)[nH]nc5c4cc3-c3ccccc3)cc2)CCC1
Procedure, shortened: as §1

[11] = compound: NCC(=O)Nc1ccc(-n2nc(C(F)(F)F)cc2-c2ccc3c(ccc4ccccc43)c2)cc1
Procedure, shortened: as §1

[12] = compound: O=C(CCCCCCC(=O)Nc1ccccc1)NO [vorinostat]
Procedure, shortened: as §1

[13] = compound: O=C(O)c1ccc2c(c1)nc(Nc1cccc(Cl)c1)c1ccncc12 [silmitasertib]
Procedure, shortened: as §1

[14] = compound: O=C1NC(=O)C(c2cnc3ccccn23)=C1c1cn2c3c(cc(F)cc13)CN(C(=O)N1CCCCC1)CC2
Procedure, shortened: as §1

[15] = compound: c1cn2cc(-c3ccc4cn[nH]c4c3)nc(Nc3ccc(N4CCOCC4)cc3)c2n1 [entospletinib]
Procedure, shortened: as §1

UniProt P26583, sequence (P26583 whole entry, looked up): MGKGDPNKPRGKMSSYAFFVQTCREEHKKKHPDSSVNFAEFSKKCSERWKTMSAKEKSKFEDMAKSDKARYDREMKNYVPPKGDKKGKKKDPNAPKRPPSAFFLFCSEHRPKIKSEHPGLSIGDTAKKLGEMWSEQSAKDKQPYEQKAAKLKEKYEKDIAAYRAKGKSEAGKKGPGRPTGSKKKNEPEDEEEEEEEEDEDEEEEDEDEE
UniProt Q75QN2, sequence (Q75QN2 whole entry, looked up): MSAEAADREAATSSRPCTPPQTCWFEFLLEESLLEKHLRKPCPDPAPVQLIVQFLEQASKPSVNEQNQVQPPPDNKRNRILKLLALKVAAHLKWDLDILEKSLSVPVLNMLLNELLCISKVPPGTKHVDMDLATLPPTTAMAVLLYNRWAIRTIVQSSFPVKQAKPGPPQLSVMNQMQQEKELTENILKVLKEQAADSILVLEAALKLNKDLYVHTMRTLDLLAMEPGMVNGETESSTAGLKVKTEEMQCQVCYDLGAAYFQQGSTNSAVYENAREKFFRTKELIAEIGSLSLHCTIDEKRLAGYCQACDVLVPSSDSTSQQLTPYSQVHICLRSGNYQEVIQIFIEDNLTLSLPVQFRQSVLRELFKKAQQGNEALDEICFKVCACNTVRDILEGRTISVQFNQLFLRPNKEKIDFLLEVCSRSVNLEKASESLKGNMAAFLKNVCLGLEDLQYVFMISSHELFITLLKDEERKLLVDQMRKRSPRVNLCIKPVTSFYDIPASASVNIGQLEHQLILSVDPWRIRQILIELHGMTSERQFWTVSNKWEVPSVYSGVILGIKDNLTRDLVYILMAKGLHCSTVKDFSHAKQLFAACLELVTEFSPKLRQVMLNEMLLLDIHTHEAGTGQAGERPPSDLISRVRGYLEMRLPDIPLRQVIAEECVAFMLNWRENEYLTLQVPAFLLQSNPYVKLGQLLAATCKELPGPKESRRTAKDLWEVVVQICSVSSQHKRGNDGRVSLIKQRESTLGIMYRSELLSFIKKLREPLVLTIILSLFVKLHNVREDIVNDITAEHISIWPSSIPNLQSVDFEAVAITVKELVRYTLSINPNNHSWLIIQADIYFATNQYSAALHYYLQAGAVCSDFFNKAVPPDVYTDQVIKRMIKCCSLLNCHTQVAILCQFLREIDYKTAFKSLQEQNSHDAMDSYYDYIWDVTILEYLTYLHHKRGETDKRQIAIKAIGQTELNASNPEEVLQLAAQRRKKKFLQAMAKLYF
UniProt Q9NVR2, sequence (Q9NVR2 whole entry, looked up): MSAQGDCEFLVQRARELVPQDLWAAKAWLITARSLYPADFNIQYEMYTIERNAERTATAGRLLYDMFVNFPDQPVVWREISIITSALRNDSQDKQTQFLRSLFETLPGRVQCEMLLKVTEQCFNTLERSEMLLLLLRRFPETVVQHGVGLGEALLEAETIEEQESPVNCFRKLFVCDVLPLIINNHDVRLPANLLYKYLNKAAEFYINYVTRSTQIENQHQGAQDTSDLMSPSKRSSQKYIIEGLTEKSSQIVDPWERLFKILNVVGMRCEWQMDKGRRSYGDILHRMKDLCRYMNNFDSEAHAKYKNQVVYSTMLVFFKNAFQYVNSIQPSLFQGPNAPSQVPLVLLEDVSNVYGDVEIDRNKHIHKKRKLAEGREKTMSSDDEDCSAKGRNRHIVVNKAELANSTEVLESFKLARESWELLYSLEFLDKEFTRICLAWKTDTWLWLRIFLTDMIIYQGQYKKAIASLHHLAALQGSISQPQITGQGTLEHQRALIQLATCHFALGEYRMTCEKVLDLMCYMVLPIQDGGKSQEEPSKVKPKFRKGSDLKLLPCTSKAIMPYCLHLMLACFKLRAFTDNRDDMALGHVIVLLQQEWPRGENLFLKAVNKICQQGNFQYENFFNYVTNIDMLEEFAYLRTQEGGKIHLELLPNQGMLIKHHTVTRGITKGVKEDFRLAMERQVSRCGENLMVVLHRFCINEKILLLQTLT
UniProt Q6AI08, sequence (Q6AI08 whole entry, looked up): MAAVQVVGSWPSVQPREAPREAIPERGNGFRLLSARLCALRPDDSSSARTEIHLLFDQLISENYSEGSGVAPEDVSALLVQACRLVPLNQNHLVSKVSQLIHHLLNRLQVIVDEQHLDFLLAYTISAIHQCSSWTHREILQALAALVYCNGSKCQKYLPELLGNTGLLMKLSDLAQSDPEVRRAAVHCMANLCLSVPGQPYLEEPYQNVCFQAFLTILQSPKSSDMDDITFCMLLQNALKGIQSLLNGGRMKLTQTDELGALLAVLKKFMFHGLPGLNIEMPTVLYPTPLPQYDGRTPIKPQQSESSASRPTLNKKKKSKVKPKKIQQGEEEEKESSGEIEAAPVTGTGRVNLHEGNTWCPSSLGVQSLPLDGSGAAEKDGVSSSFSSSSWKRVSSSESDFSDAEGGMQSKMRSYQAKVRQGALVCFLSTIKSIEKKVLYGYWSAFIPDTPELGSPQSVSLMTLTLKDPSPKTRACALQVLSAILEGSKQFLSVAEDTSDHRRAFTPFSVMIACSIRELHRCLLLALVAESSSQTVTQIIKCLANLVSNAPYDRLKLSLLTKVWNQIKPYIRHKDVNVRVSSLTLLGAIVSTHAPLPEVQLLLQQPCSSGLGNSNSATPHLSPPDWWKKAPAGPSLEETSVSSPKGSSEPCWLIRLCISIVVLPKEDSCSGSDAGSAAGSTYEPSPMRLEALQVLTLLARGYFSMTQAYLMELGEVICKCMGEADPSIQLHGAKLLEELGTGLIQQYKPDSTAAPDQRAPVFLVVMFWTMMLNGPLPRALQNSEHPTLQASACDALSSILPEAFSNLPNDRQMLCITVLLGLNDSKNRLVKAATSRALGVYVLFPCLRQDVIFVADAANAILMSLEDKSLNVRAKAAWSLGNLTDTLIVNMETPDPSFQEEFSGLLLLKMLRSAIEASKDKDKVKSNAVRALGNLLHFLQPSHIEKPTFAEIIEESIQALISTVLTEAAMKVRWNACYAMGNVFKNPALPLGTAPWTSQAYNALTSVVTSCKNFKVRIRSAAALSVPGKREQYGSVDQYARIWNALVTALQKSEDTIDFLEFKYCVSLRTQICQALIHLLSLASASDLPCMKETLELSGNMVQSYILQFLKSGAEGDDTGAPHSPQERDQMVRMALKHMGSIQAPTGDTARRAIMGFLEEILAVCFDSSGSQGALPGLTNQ
UniProt Q9BUJ2, sequence (Q9BUJ2 whole entry, looked up): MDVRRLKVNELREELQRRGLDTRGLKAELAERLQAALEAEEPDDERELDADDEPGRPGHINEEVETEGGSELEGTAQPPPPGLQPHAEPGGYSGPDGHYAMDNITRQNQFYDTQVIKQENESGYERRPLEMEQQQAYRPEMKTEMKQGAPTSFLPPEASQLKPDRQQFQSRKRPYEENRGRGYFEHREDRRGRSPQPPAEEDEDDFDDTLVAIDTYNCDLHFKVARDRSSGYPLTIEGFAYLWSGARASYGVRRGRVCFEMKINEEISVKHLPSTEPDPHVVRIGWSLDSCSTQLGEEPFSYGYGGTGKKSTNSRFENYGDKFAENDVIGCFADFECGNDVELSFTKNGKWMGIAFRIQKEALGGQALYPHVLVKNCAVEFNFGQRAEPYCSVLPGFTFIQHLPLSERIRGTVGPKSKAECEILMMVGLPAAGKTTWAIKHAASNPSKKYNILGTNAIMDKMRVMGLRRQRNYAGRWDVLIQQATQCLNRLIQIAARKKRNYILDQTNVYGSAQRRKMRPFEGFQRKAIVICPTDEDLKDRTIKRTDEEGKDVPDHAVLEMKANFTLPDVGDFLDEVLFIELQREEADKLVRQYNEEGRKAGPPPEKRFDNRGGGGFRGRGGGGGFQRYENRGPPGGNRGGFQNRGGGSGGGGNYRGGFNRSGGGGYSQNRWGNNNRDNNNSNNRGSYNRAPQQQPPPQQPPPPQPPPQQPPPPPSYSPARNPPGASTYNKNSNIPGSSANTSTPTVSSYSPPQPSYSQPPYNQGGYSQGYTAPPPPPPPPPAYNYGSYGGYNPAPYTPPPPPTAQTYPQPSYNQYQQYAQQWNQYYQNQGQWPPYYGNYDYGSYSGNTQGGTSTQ
UniProt Q92805, sequence (Q92805 whole entry, looked up): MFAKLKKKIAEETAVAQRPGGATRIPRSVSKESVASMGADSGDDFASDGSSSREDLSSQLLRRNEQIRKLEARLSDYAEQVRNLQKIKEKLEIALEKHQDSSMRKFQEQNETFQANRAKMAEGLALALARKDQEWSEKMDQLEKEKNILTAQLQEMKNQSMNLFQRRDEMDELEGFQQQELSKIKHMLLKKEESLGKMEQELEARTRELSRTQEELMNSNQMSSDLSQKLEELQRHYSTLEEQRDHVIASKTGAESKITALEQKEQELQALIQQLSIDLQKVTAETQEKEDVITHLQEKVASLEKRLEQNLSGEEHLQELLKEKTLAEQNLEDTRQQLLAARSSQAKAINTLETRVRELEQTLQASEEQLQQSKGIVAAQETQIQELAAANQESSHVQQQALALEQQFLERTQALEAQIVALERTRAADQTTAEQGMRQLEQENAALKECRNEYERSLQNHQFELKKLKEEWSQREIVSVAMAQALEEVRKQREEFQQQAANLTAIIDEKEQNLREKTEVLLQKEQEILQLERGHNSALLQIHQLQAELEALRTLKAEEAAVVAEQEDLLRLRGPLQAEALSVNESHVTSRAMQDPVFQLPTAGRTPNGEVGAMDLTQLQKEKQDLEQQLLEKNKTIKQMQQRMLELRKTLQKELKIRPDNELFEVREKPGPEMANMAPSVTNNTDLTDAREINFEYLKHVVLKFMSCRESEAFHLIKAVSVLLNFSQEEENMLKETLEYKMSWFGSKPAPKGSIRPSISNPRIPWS
UniProt Q14103, sequence (Q14103 whole entry, looked up): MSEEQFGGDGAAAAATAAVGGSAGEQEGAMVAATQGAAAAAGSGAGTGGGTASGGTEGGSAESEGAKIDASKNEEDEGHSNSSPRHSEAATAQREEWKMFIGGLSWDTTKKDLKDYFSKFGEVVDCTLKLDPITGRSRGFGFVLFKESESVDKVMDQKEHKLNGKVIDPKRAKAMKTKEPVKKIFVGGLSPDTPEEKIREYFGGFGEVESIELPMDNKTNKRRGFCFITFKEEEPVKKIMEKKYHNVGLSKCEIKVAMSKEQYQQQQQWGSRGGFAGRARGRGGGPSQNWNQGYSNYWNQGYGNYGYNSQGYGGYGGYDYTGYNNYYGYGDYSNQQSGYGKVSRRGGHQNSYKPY

Target	log2 fold change [1]	log2 fold change [2]	log2 fold change [3]	log2 fold change [4]	log2 fold change [5]	log2 fold change [6]	log2 fold change [7]	log2 fold change [8]	log2 fold change [9]	log2 fold change [10]	log2 fold change [11]	log2 fold change [12]	log2 fold change [13]	log2 fold change [14]	log2 fold change [15]
GLUD2 (UniProt P49448)	0.053	-0.067	0.013	-0.003	-0.017	0.039	0.047	0.015	0.012	-0.004	0.297 (active)	0.096	0.022	0.026	-0.084
HMGB2 (UniProt P26583)	0.045	-0.042	0.057	0.077	0.018	0.065	0.033	-0.014	-0.018	0	0.004	0.122	-0.052	0.047	0.003
HERC2 (UniProt O95714)	-0.077	0.017	0.032	-0.034	0.118	-0.061	0.007	0.028	-0.047	0.085	0.04	-0.006	-0.076	-0.009	0.014
GOLGA1 (UniProt Q92805)	0.033	-0.009	-0.026	-0.015	0.022	-0.073	-0.099	0.042	0.106	0.004	0.048	0.07	0.01	-0.076	-0.014
GTF3C3 (UniProt Q9Y5Q9)	0.035	0.052	0.008	-0.026	0.009	-0.134	-0.057	0.031	0.009	-0.084	-0.007	-0.291 (active)	0.018	0.011	-0.052
GOLPH3L (UniProt Q9H4A5)	-0.045	0.033	0	-0.006	0.01	-0.026	0.018	0.094	0.013	-0.039	-0.061	-0.035	-0.002	0.047	0.048
GSTM4 (UniProt Q03013)	-0.163	0.019	-0.047	0.054	0.118	0.163	0.008	-0.003	0.024	-0.032	0.025	0.015	0.301 (active)	0.012	-0.03
HNRNPLL (UniProt Q8WVV9)	-0.031	0.009	-0.019	0.008	-0.001	-0.063	-0.008	0.001	0.015	-0.013	0.009	-0.653 (active)	0.035	0.004	0.034
INTS10 (UniProt Q9NVR2)	-0.01	-0.025	-0.054	-0.024	0.109	-0.034	-0.021	0.011	0.039	0.028	0.027	-0.438 (active)	0.047	0.002	0.006
HNRNPUL2 (UniProt Q1KMD3)	-0.037	0.02	0.002	0.009	-0.005	-0.046	0.008	0	0.004	-0.008	0.029	-0.017	0.022	-0.023	-0.032
INTS8 (UniProt Q75QN2)	0.035	0.044	-0.072	0.049	0.021	0.003	-0.009	0.067	-0.035	-0.029	-0.012	-0.401 (active)	0.071	-0.016	0.054
HNRNPUL1 (UniProt Q9BUJ2)	-0.291 (active)	0.018	-0.012	0.006	0.01	0.015	0.019	0.045	-0.003	-0.009	-0.02	0.122	0.012	-0.022	-0.02
HEATR6 (UniProt Q6AI08)	-0.085	0.022	-0.019	0.022	0	-0.008	-0.06	0.055	0.041	0.026	-0.005	-0.466 (active)	0.047	-0.026	0
HNRNPD isoform 2 (UniProt Q14103)	-0.047	0	-0.02	0.009	-0.05	0.139	0.029	-0.025	0.015	-0.008	0.018	0.155	0.009	0.063	-0.006
GSTP1 (UniProt P09211)	0.006	-0.001	-0.035	-0.003	-0.01	-0.016	0.029	-0.029	-0.004	0.01	-0.011	-0.352 (active)	0.127	0.04	-0.001
HSPA8 (UniProt P11142)	-0.01	0.002	0.013	0.004	-0.007	0.022	0	-0.024	-0.008	0.003	-0.008	0.105	-0.009	-0.011	-0.002
IARS (UniProt P41252)	0.007	-0.007	-0.042	-0.015	0.053	-0.02	-0.003	0.038	0.001	-0.029	0.014	-0.325 (active)	0.046	-0.008	0.031
HMGA1 (UniProt P17096)	0.035	0.039	-0.012	0.014	-0.08	-0.018	0.032	-0.004	-0.025	-0.059	0.056	0.111	0.001	0.038	-0.011
